# Experimental data from PubChem BioAssay AID2546 (National Center for Advancing Translational Sciences (NCATS), 2010).
# In all, about 310,000 compounds went through this assay and about 11,000 (3.5%) were called active. Entries that show only a call come without a potency. Inconclusive results (about 8%) are left out. This is one part of a sample in which actives are shown more often than they occur. The call rests on the fitted dose curve; in most records, active means well fitted inhibition curve with a large enough effect; inconclusive means small, poorly fitted or top-dose-only effect, or effect the other way; inactive means flat fitted curve, though single readings scatter.
# Experiment: VP16 counterscreen qHTS for inhibitors of ROR gamma transcriptional activity; further: nearly all actives have a fitted effect of over 50% in size
# Conditions: Drosophila S2 Gal4-VP16 UAS-luciferase, luminescence, 20 h; series mostly up to 53.6 µM
# Text: NIH Molecular Libraries Probe Production Network [MLPCN]
# NIH Chemical Genomics Center [NCGC]
# Assay Provider: Dan Littman, New York University
# The retinoic acid-related orphan receptor (ROR) gamma is a transcription factor that has a central role in the differentiation of Th17 cells, a subset of T helper cells that secrete the inflammatory cytokines IL-17, IL-17F, and IL-22. Th17 cells have been implicated in graft versus host disease, autoimmune disease and asthma. ROR gamma is induced in naive T helper cells in the presence of TGF-beta combined with IL-6, IL-21, or IL-23, and thereafter directs the expression of the Th17 lineage cytokines. To identify nonspecific inhibitors, a Drosophila Schneider cell line was stably transfected with two vectors: a gene expressing a fusion of the Gal4 DNA binding domain and VP16 transactivation domain under the control of the metallothionine promoter and a Photinus luciferase reporter regulated by the Gal4 binding site enhancer, UAS. […] Small molecule inhibitors that inhibit components common to the RORgt and VP16 assays, such as the Gal4 DNA binding domain or the UAS luciferase reporter, will be active in both assays and thus scored as nonspecific.
# For screening, 600 cells in 4 uL/well were dispensed into white solid 1536-well plates (Grenier) using a solenoid-based dispenser. Following transfer of 23 nL compound or DMSO vehicle by a pin tool, the plates were incubated 1 hr at ambient temperature, and 1 uL/well copper sulfate (700 uM final concentration) was added. The plates were centrifuged 15 s at 1000 RPM and incubated 20 hr at ambient temperature. After addition of 1.5 uL Photinus luciferase detection reagent, the plates were incubated 10 min at ambient temperature and then read by a ViewLux (Perkin Elmer) to detect luminescence.
# Potency means the concentration at half of the fitted maximal effect.
row,Structure (SMILES),Potency
1,C/C(CC(=O)Nc1ccc(N(C)C)cc1)=N\NC(=O)c1ccccc1F,inactive
2,COc1cccc(NC(=O)CN(C)C(=O)c2ccccc2CCc2ccccc2)c1,inactive
3,CCc1ccc(NC(=O)N2CCN(c3ccccc3)CC2)cc1,inactive
4,C=CCNC(=S)NNc1ncnc2sc3c(c12)CC(C)(C)OC3,7.08 µM (active)
5,O=C(c1cccnc1)N1CCN(S(=O)(=O)c2cccs2)CC1,inactive
6,CN(C)CCSc1nc(N)c2c3c(sc2n1)COC(C)(C)C3,inactive
7,O=C(Nc1ccccc1)c1nnsc1S(=O)(=O)c1ccc(Cl)cc1,11.2 µM (active)
8,CCOc1ccc(-c2nc(N)ncc2-c2ccccc2OC)c(O)c1,inactive
9,Cn1c(SCC(=O)N2CCCC2)nnc1-c1cccs1,inactive
10,Oc1ccc(/C=N/NC2=NCCCCC2)c(O)c1,inactive
11,COC(=O)c1ccc(NC(=O)Nc2ccc(C)cc2)cc1,inactive
12,COc1cc(/C=N/NC(=O)c2cccnc2)ccc1OC(=O)c1cccc(Br)c1,inactive
13,COc1ccc2cc(C(=O)NCC3CCCO3)[nH]c2c1 (stereo unspecified),inactive
14,COc1ccccc1Oc1nc(-c2cccnc2)nc2ccccc12,inactive
15,COc1ccc(CC(=O)N/N=C/c2cc([N+](=O)[O-])cc(Br)c2O)cc1,3.16 µM (active)
16,O=C(N/N=C/c1ccc([N+](=O)[O-])o1)c1cn(-c2ccccc2)nc1-c1ccc(F)cc1,inactive
17,CCC(C(=O)NCCC(C)C)N(Cc1ccccc1Cl)C(=O)c1snc(C(N)=O)c1N (stereo unspecified),inactive
18,COC(=O)c1ccc(COC(=O)c2cnc(Cl)c(Cl)c2)cc1,inactive
19,COc1ccc(/C=C(\C#N)c2c[nH]c3ccccc23)cc1,inactive
20,Cc1ccnc(SCC(N)=O)n1,inactive
21,Cc1cc(=O)n2nc(N3CCC(C(=O)Nc4c(F)c(F)c(F)c(F)c4F)CC3)sc2n1,inactive
22,COc1ccccc1CCNS(=O)(=O)c1cc2c3c(c1)C(C)C(=O)N3CCC2 (stereo unspecified),inactive
23,C=C1C(=CC=C2CCC[C@@]3(C)[C@@H]2CC[C@H]3[C@H](C)CCCC(C)C)C[C@@H](O)C[C@@H]1O,inactive
24,O=C(N/N=C\C1CC=CCC1)c1ccc(Br)o1 (stereo unspecified),inactive
25,O=C(c1ccc(S(=O)(=O)N2CCCC2)cc1)N1CCN(c2ccccc2F)CC1,inactive
26,O=C(N/N=C/c1ccccn1)C12CC3CC(CC(C3)C1)C2,20 µM (active)

row,Structure (SMILES),Potency
1,CCN(CC(=O)Nc1cccc(S(N)(=O)=O)c1)Cc1nc2ccccc2c(=O)[nH]1,7.94 µM (active)
2,CC(C)(C)c1cc[n+](-c2[nH]c(=O)sc2/C=N/N=C(\[O-])c2ccccc2)cc1,inactive
3,COc1cccc(CNS(=O)(=O)c2ccc3c(c2)CC(C)N3C(C)=O)c1 (stereo unspecified),inactive
4,COC(=O)N/N=C/c1cn(CCCOc2ccc(C)cc2)c2ccccc12,1 µM (active)
5,CC(=O)Nc1ccc(S(=O)(=O)N(C)CC(=O)NCCC2=CCCCC2)cc1,inactive
6,Cc1cn([C@H]2CC(F)[C@@H](CO)O2)c(=O)[nH]c1=O (stereo partly specified),inactive
7,CCOC(=O)c1ccc(NC(=O)c2nc[nH]c2C(=O)NCc2ccccc2)cc1,5.62 µM (active)
8,CCCc1cc(=O)oc2c(C)c(OCC(=O)Nc3ccccn3)ccc12,inactive
9,CN(Cc1ccccc1)C(=O)CCc1ccccc1,inactive
10,O=C(NCCCN1CCCC1=O)C(=O)NCC1OCCN1S(=O)(=O)c1ccc(Br)cc1 (stereo unspecified),inactive
11,COCCCNC(=O)Cc1ccc(-n2c(C)nc3cccnc32)cc1,inactive
12,Cc1[nH]n(-c2ccccc2)c(=O)c1/C=N/NC(=O)c1ccoc1C,1 µM (active)
13,C=CCn1c(=S)[nH]c2scc(-c3ccco3)c2c1=O,7.94 µM (active)
14,Cc1cc2occ(CC(=O)NNC(=O)c3ccccc3F)c2cc1C,inactive
15,CCOC(=O)c1ccc(NC(=O)Cn2nnc(-c3ccc(C)cc3)n2)cc1,inactive
16,O=C(Nc1nc2c(F)cc(F)cc2s1)C1COc2ccccc2O1 (stereo unspecified),inactive
17,C=C(C(C)=O)C(O)c1ccc([N+](=O)[O-])cc1 (stereo unspecified),10 µM (active)
18,Cc1ccc(SCc2c(C(=O)N/N=C/c3cccnc3)nnn2-c2nonc2N)cc1,inactive
19,O=C(NCCc1ccc(Cl)cc1)c1cccc(N2CCCC2=O)c1,inactive
20,O=C(O)c1ccccc1C(=O)Nc1nc(-c2ccccc2)cs1,inactive
21,COc1ccc(C(=O)NC(=S)Nc2ccccc2N2CCN(S(C)(=O)=O)CC2)cc1OC,inactive
22,Cc1onc(-c2c(Cl)cccc2Cl)c1C(=O)NNC(=O)c1c(-c2c(Cl)cccc2Cl)noc1C,inactive
23,CCOC(=O)C(C)Sc1nc2ccccc2c(=O)n1CC1CCCCC1 (stereo unspecified),inactive
24,Cc1ccc(Oc2nc(-c3ccccn3)nc3ccccc23)cc1,3.16 µM (active)
25,CC(=O)Nc1ccc(S(=O)(=O)NNC(=O)CCc2ccccc2)cc1,inactive
26,O=C(CSc1nc2ccccc2s1)Nc1ccc(C(=O)O)cc1,inactive

row,Structure (SMILES),Potency
1,COc1ccc(Oc2ncc3nc(C)c(=O)n(-c4ccccc4)c3n2)cc1,inactive
2,Cc1cc(C)cc(NC(=S)NCc2ccc(F)cc2)c1,3.98 µM (active)
3,CC(=O)c1ccc(S(=O)(=O)N(C)CCCC(=O)N(C)Cc2ccccc2F)cc1,inactive
4,COc1ccc(-c2nnc(SCC(=O)c3cccs3)o2)c(OC)c1,inactive
5,COc1cccc(CC(=O)Nc2nc(-c3ccc(OC)c(OC)c3)cs2)c1,inactive
6,Cc1cccc2c1cnn2C(=O)CCC(=O)NC1CCCCC1,inactive
7,O=[N+]([O-])c1ccccc1/C=N/n1c(COc2ccccc2)n[nH]c1=S,inactive
8,O=C(c1cn(-c2ccccc2)nc1-c1cccnc1)N1CCCCC1,inactive
9,OC(COc1ccc(F)cc1Cl)CN1CCc2ccccc2C1 (stereo unspecified),inactive
10,CCc1cccc(OC2OC(CO)C(O)C(O)C2NC(C)=O)c1 (stereo unspecified),inactive
11,COc1ccc(S(=O)(=O)N2CCC(C(=O)NCc3ccco3)CC2)cc1C,inactive
12,O=C(CCS(=O)(=O)c1ccccc1)NC1CCCC1,inactive
13,N#Cc1ccccc1NC(=O)c1ccc2c(c1)OCO2,inactive
14,Cc1cc(C)c2c(n1)nn1c(-n3ccnc3)cc(C)nc21,15.8 µM (active)
15,COCc1nc2ccccc2n1Cc1ccccc1Br,5.62 µM (active)
16,CCSc1nc2sc3c(c2c(=O)n1-c1ccc(C)cc1)CCN(C)C3,inactive
17,COCn1c(COc2ccccc2)nc2ccccc21,inactive
18,Cc1cccc(C(=O)N2CCCC(Nc3ccc(C(C)C)cc3)C2)n1 (stereo unspecified),inactive
19,CC1=CC(C)(C)Nc2ccc(OC(=O)CN3C(=O)C4CCCCC4C3=O)cc21 (stereo unspecified),7.94 µM (active)
20,Cc1occc(=O)c1OCc1c(Cl)cccc1Cl,inactive
21,COC(=O)CNC(=O)c1cc(-c2ccncc2)nc2ccccc12,inactive
22,CCC1Sc2ccc(S(=O)(=O)CCC(=O)NCc3cccs3)cc2NC1=O (stereo unspecified),inactive
23,CCc1ccc(-c2nn(-c3ccccc3)cc2CSC(=N)N)cc1,20 µM (active)
24,O=c1[nH]cccc1-c1nc2ccccc2n1Cc1ccc(Cl)cc1,inactive
25,CC(=O)Oc1c2c(c3c(c1CC=C(C)C)O[C@@]14C(=CC5CC1C(C)(C)OC4(C/C=C(\C)C(=O)O)C5=O)C3=O)OC(C)(CCC=C(C)C)C=C2 (stereo partly specified),5.62 µM (active)
26,O=C(CO/N=C/c1ccccc1OC(F)F)NC1CCCC1,inactive

row,Structure (SMILES),Potency
1,COc1cccc(CN2CCN(Cc3ccc4cccc(F)c4n3)CC2CCO)c1 (stereo unspecified),inactive
2,NC(=O)c1cc(S(=O)(=O)N2CCCC2)ccc1OCc1ccc(F)cc1,inactive
3,Cc1ccc(S(=O)(=O)N(C)CC(=O)NCCc2c[nH]c3ccccc23)cc1,inactive
4,O=C(NCCN1CCCC(O)C1)c1cc(COc2c(F)cccc2F)on1 (stereo unspecified),inactive
5,Cc1c(Cl)cccc1NC(=S)N(Cc1ccccc1)Cc1cccnc1,inactive
6,COc1ccccc1NC(=S)N1CCN(C(c2ccccc2)c2ccccc2)CC1,20 µM (active)
7,COc1cc2cc(C(=O)N/N=C/c3cccc(OC)c3OC)[nH]c2cc1OC,inactive
8,O=C(NCCOCc1ccc(Cl)cc1)c1ncn[nH]1,inactive
9,Cc1nn(Cc2ccc(C(=O)N3N=C(C(F)F)CC3(O)C(F)F)cc2)c(C)c1[N+](=O)[O-] (stereo unspecified),10 µM (active)
10,CCc1ccccc1N(CC(=O)NCC1CCCO1)C(=O)CCC(=O)Nc1nccs1 (stereo unspecified),inactive
11,CC(C)c1ccc(C(=O)OC2CCOC2=O)cc1 (stereo unspecified),inactive
12,CCOc1ccccc1NC(=O)C12CC3CC(C1)CC(c1ccc(C)cc1)(C3)C2,inactive
13,COc1cc(/C=N/Nc2ccc(C)cc2)cc(Br)c1O,inactive
14,C/C(=N\N(C)C)c1ccc(OCCOc2ccc([N+](=O)[O-])cc2)cc1,inactive
15,CCCNC(=O)CSc1nc(Cc2ccccc2)nc2ccccc12,inactive
16,COc1ccc(C(=O)Nc2ccccc2C(=O)N/N=C/c2ccccc2OC)cc1,12.6 µM (active)
17,COC(=O)CN1C(=O)C(C)(C)Oc2ccc(C(=O)Nc3cccc(OC)c3)cc21,inactive
18,O=C(c1cc(C(=O)N2CCN(c3ccc(F)cc3)CC2)cc([N+](=O)[O-])c1)N1CCN(c2ccc(F)cc2)CC1,inactive
19,Cc1ccc(-c2noc(C3CCCN(C(=O)c4cccc(Cl)c4)C3)n2)o1 (stereo unspecified),inactive
20,CCOCCCN1C(=O)C2C(C(=O)Nc3ccc(OCC)cc3)C3C=CC2(O3)C1C(=O)NC1CCCCC1 (stereo unspecified),inactive
21,Cc1cc(/C=N/NC(=O)c2cccnc2)c(C)n1CC(C)C,inactive
22,Cc1ccc(S(=O)(=O)N(CC(=O)Nc2cccnc2)c2ccc(Br)cc2)cc1,inactive
23,O=[N+]([O-])/C=C/c1ccc2c(ccn2Cc2ccccc2)c1,11.2 µM (active)
